This assay deals with LXRa:RXRa (NR concentration 270 nM, RXRa partner concentration 90 nM). As to the kind of experiment: PBM binding z-score (relative to random genomic background probes); higher = stronger binding; sequences stand for … in GC…GCGATTGACAGCGTAGAATGAAGG
A digest of the protocol: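 Random background probes are the reference for binding z-scores. These scores derive from regression-normalized fluorescence on custom Agilent 4×180K protein-binding microarrays incubated 1 h with ligand-free nuclear receptor dimers. Binding was detected with antibodies against each partner (one per run).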
In the case of CCTAGTGGGTCAGGAGGTCACACACCGGATATGA, the PBM binding z-score came out at 4.06.

In turn, CCTACTGGGCAAAAAAGGTCATTGATGCCGATAA came in with a PBM binding z-score of 4.69.

Sequence TCTAGTTCGTCACGGAGGTCACACACGACGGGTA showed a PBM binding z-score of 3.72.

The sequence CCTAGTTGGTCAAGGTCACGCACGCTATAGGTAC had a PBM binding z-score of 4.55.

Consider ATATGTAGGTTAGCGGGGGTCATTCAGACTAGGC, for which the PBM binding z-score is 5.95.

For CCTAGATGGTCAGGAGGTCACACACCGGATATGA, the PBM binding z-score came out at 3.42.

CCTAGTTGGTCAGGAAGTCACACACCGGATATGA came in with a PBM binding z-score of 0.331.

The sequence CGTCAAAGTTAAAGGTAACGTAACAGAAAGCAGC came in with a PBM binding z-score of 0.253.

In turn, CCTACTGGGCCATTCAGAGGTCACTGATCATATG registered a PBM binding z-score of 3.26.

In the case of TAGCCTCGGTCATTCAGGGGCCAGTATAGAAAGC, the PBM binding z-score was determined as 1.14.

CAAACTAGGCCAAGGTCAAAGTCGGTTTGTGCCA returned a PBM binding z-score of 3.76.

Turning to ATCGAAAGGTCGAGTTGAGTATAGAGAAAGGGAA, the PBM binding z-score came to 3.84.

Turning to CGTCAAAGTTCAAGGTAAAGTAACAGAAAGCAGC, the PBM binding z-score is 5.37.

CTATGTAGGTGAAGGGGGTCATTCAGTTTGAAAG showed a PBM binding z-score of 4.45.

For TCTAGTTGGTCACGGGGGTCACACACGACGGGTA, the PBM binding z-score was 4.95.

CCTTACGGGTCACTTACAGGTTATAGCATTTGGA: the PBM binding z-score was found to be 4.49.

CCTACTGGGCCATTCAGAGGTCATCGATCATATG: the PBM binding z-score worked out at 4.22.

CAAAATAGGTCAAGAGGTCAAAGTCCGCTTCCCG: the PBM binding z-score came to 6.57.

Take TAGCCTAGGTCATGCGGGTCAGTATAGTGTCGGC: the PBM binding z-score was 3.93.

As to GCTTACGGGTCAAAGGTTAAAGCATGAATAGAAT, the PBM binding z-score was 6.08.

CGTCCAAGGTCAAAGGTCAGCGAAGAGATGACGG came in with a PBM binding z-score of 7.06.

ATCGAAAGGTCGACGAGGTGAGAATACACCGTTT came in with a PBM binding z-score of 3.9.

Sequence CGTCCAAGGGCAATGCTAGGTCAGTGAAAGCATT yielded a PBM binding z-score of 2.37.

GCTTACGGGTCAAAAGTTATAGCATGAATAGAAT: the PBM binding z-score amounted to 3.43.

CCTACTGGGCCACGAAAGGTGATTGATTCAGTGA showed a PBM binding z-score of 0.0469.

With CTATGTAGGTTAAGGGGGTCATTGAGTTTGAAAG, the PBM binding z-score stood at 4.98.

As to ATCGAAAGGTCGTGAGGTGAGTTTACAGAAAGGC, the PBM binding z-score was 4.05.

The sequence TCTACTTGGTCACGGAGGTCACACACGACGGGTA had a PBM binding z-score of 3.73.

For the sequence TCGAGTAGGTTACGGGGGCGTTCAGGGATGAAGA, the PBM binding z-score came to 2.21.

As to TATACAGGATCAAAGGCCAGAGTACGAATGTCGA, the PBM binding z-score is 0.271.

Regarding CCTAGTTGGTCAAGGTCCCACACGCTATAGGTAC, the PBM binding z-score stood at 0.395.

Regarding CCCAGTAGGTTACGAGGGGGCATTCAGTGCGAAT, the PBM binding z-score turned out to be 7.2.

For the sequence AGAATGGGGTTATTAAGATCAGGGAATTGCGGTC, the PBM binding z-score is 2.77.

In turn, ATCGAAAGGTCGTGAAGTGAGTATACAGAAAGGC had a PBM binding z-score of 3.75.

As for GCTGCTAGGTCAGGTTGGTCAGCTAACGGGTACG, the PBM binding z-score worked out at 0.656.

Sequence CCTTACGGGTCACTGACAGCTTATAGCATTTGGA registered a PBM binding z-score of 3.38.

Regarding AGAATGAGGTTAGCAAAGATCAGGGAAACGCTTG, the PBM binding z-score was determined as 1.07.

The sequence CCTAGTTGGTCAGGGGGTCACACACCGGATATGA registered a PBM binding z-score of 4.01.

On to AGTCGGAGGACAAAGGTCAGAGCTACGCCAGTGA, for which the PBM binding z-score is 4.34.

The values above are taken from the supplement of paper PMC6555819.
